CYP2C9 inh – inhibitors of human CYP2C9 | P11712 | CYP2C9 Supersomes, luciferin-H conversion, luminescence | inhibition, % at 5 µM | hit rate 20% among 96,000 | AID 777;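 active = blocking of liver enzyme CYP2C9 beyond about 50% at 5 µM, limit read from the data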
Target sequence (P11712 whole entry, looked up): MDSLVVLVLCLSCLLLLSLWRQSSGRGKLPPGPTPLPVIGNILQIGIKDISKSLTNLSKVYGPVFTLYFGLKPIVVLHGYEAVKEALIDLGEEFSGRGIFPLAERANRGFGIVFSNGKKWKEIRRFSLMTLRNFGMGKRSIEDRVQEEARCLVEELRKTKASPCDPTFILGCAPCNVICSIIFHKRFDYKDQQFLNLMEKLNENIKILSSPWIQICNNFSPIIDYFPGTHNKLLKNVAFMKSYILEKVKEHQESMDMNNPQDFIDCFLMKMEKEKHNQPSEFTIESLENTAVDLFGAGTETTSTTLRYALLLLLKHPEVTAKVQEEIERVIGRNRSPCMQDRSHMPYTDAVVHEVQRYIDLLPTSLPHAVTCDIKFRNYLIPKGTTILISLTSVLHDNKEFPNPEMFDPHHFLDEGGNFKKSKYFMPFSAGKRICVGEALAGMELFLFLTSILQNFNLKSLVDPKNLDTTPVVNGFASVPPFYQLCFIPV
PostGolgi ctrl – yeast control strain growth, post-Golgi counter-screen | efflux-deficient yeast background strain, growth absorbance A615, 16 h | AID 738 | inhibition, % at 10 µM | hit rate 5% among 98,000
PostGolgi yeast – growth inhibition of a yeast mutant, post-Golgi transport screen; inhibition, % at 10 µM; post-Golgi transport phenotypic cell assay; hit rate 0.9% among 98,000;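 also: yeast cells grown in 1536-well plates; yeast grown about 18 h at 30C before absorbance read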
CYP2C9 act – CYP2C9 (human) activation; activation factor at 5 µM; hit rate 1.4% among 96,000; recombinant CYP2C9, luciferin-H conversion, luminescence; stronger effect = higher value; factor 1 = untreated enzyme, 0 = blocked; P11712;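 active = activation factor of 2 or more for CYP2C9 at a 5 µM dose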;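 also: 0 = sulfaphenazole-blocked wells and 1 = vehicle-only wells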
CYP2C19 inh – human CYP2C19 inhibition; P33261; CYP2C19 Supersomes, luciferin-H EGE luminescence, 30 min; inhibition, % at 5 µM; hit rate 21% among 96,000; AID 778;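 active = CYP2C19 inhibition above a set limit at 5 µM in the primary screen, cut at about 50% in these data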;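 also: plate controls were negative control wells for no effect and 2.5 mM tranylcypromine positive control for full effect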
CYP2C19 activ – cytochrome P450 2C19 (human) activation; recombinant CYP2C19, luciferin-H EGE luminescence; stronger effect = higher value; 0 = fully inhibited enzyme, 1 = untreated enzyme; AID 1025; P33261; activation factor at 5 µM; 96,000 tested, under 10 active;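 active = activation factor of at least 2 at 5 µM in the primary screen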;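 also: 0 = wells with 2.5 mM tranylcypromine and 1 = vehicle-only wells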
An asterisk follows results filed as active; . = no result given. In the library only some 32% were active in any assay of this set; here they are far more common. Rule as the data show it, unless noted: active = inhibition above about 30%; inactive = the rest.

SMILES | CYP2C9 inh | PostGolgi ctrl | PostGolgi yeast | CYP2C9 act | CYP2C19 inh | CYP2C19 activ
CC(=O)c1cnc(Nc2nc(C)c3cccc(C)c3n2)nc1C | 2.7 | . | . | 1 | -1.2 | 1
CSc1nc2ccccc2cc1/C=C(\C#N)c1cccc(C)c1 | 18.3 | 10.2 | -0.2 | 0.8 | 25.3 | 0.7
COc1cc(OC)c(NS(=O)(=O)c2coc(C(N)=O)c2)cc1Cl | 17.3 | -9.8 | 0.2 | 0.8 | 96.3* | 0
COc1ccc(/C=N/NC(=O)c2ccn[nH]2)cc1COc1ccc(Cl)cc1 | 37.8 | 21.2 | -4.7 | 0.6 | 37.2 | 0.6
CCn1c(SC)nnc1-c1sc2cc(Cl)ccc2c1Cl | -35.4 | 69.8* | -3.1 | 1.4 | 36.2 | 0.6
CCc1nc(C)cn1S(=O)(=O)c1cc(C)c(OC)c(C)c1C | -4.8 | 18.5 | 13.2 | 1 | 61.8* | 0.4
CC1(C)N=C(N)N=C(N)N1c1ccc(C(=O)O)cc1 | 7.0 | -13.9 | -11.6 | 0.9 | 8.7 | 0.9
O/N=C(\COc1ccccc1O)c1ccccc1 | 36.6 | 17.4 | 12.9 | 0.6 | 92.8* | 0.1
CC1CCN(C(=O)c2scc3c2OCCO3)CC1 | 8.2 | 10.4 | -5.2 | 0.9 | 16.0 | 0.8
COc1ccccc1Oc1ccc2c(c1)C(=O)N(c1ccc(Br)c3cccnc13)C2=O | -20.5 | 4.4 | -9.8 | 1.2 | -4.7 | 1
CC1Cc2ccccc2N1C(=O)c1ccc2snnc2c1 (stereo unspecified) | 15.0 | -3.6 | -0.8 | 0.8 | 81.2* | 0.2
Clc1ccc(-c2nc(-c3ccccn3)no2)cc1Cl | -8.1 | 5.5 | 8.8 | 1.1 | 12.7 | 0.9
COc1ccc(S(=O)(=O)NNC(=O)c2csc(-n3nc(C)cc3C(F)(F)F)n2)cc1 | 48.9 | 1.6 | 13.7 | 0.5 | 16.3 | 0.8
O=[N+]([O-])c1cc(/C=N/O)ccc1SCc1ccccc1 | 26.2 | 4.3 | -6.4 | 0.7 | 19.7 | 0.8
Cc1[nH]c(=O)[nH]c(=O)c1S(=O)(=O)N1CCCC(C(=O)N2CCC(Cc3ccccc3)CC2)C1 (stereo unspecified) | -7.3 | -0.3 | -8.0 | 1.1 | 52.8* | 0.5
CCCC1CCc2c(sc(NC(=O)c3cccs3)c2C(N)=O)C1 (stereo unspecified) | 13.6 | 9.8 | -5.7 | 0.9 | -14.3 | 1.1
O=C(c1cccs1)N1CCN=C1SCc1cccnc1 | 25.1 | 31.5* | 6.0 | 0.7 | 55.4* | 0.4
COc1ccc(S(=O)(=O)NCCSCc2cccs2)cc1 | 28.5 | 18.4 | 4.8 | 0.7 | 93.7* | 0.1
CN(c1ccc(OCC(=O)Nc2ccc3[nH]c(=O)[nH]c3c2)cc1)S(=O)(=O)c1ccc(Cl)cc1 | 61.9* | 5.7 | 3.5 | 0.4 | 26.8 | 0.7
c1ccc(CN2c3ccccc3-c3nc4ccccc4n3C2c2ccccn2)cc1 (stereo unspecified) | 42.3 | 43.2* | 8.9 | 0.6 | 19.9 | 0.8
O=C(NNc1ccc(C2CCCCC2)cc1)C(O)(c1ccccc1)c1cccs1 (stereo unspecified) | 28.3 | 46.0* | 15.1 | 0.7 | 17.3 | 0.8
O=c1nc(N2CCCCC2)nc(Nc2ccccc2)[nH]1 | 15.1 | 0.3 | -4.6 | 0.8 | 15.1 | 0.8
CCOC(=O)c1ccc2c(c1)C(=O)N(C1CCCCC1)C2=O | -4.9 | -8.8 | 7.8 | 1 | -6.7 | 1.1
Cc1noc2c1C(c1ccc(N(C)C)cc1)C1=C(CC(C)(C)CC1=O)N2 (stereo unspecified) | 20.5 | 11.1 | -2.7 | 0.8 | 76.2* | 0.2
COc1cc(C2N(c3ccc(F)cc3)C(=O)C3CCCN32)cc(OC)c1OC (stereo unspecified) | 10.7 | -8.1 | 6.0 | 0.9 | 18.2 | 0.8
SMILES | CYP2C9 inh | PostGolgi ctrl | PostGolgi yeast | CYP2C9 act | CYP2C19 inh | CYP2C19 activ
COc1cccc(OC)c1C(=O)N1CCN(S(=O)(=O)c2ccccc2)CC1 | 73.8* | -3.2 | -7.0 | 0.3 | 53.3* | 0.5
COc1ccc2nc(N=Nc3ccc(N(C)C)cc3)sc2c1 | 21.3 | 5.2 | -7.0 | 0.8 | 57.6* | 0.4
Cc1ccc(/C=N/NC(=O)c2c[nH]c3ccccc23)s1 | 13.9 | 26.2 | 0.5 | 0.9 | 19.3 | 0.8
Cc1csc(Sc2ccc([N+](=O)[O-])cc2C(=O)OCC(=O)NC(=O)NC(C)(C)C)n1 | 72.1* | 6.9 | 1.9 | 0.3 | 18.8 | 0.8
O=C(c1ccc(Br)o1)N1CCN(c2ncccn2)CC1 | 26.1 | -3.0 | -0.9 | 0.7 | 16.9 | 0.8
CN(Cc1ccccc1)Cc1nc2c([nH]1)c(=O)[nH]c(=O)n2C | -24.8 | 12.2 | 6.5 | 1.2 | -13.9 | 1.1
Cc1cc(C(=O)COc2cccc(-n3cnnn3)c2)c(C)n1-c1ccccc1 | 22.1 | 18.8 | -3.1 | 0.8 | 86.1* | 0.1
COc1cccc(NC(=O)c2ccccc2NS(C)(=O)=O)c1 | 65.2* | 2.0 | -0.8 | 0.3 | 8.6 | 0.9
CC(C)c1nnc(NC(=O)CCC(=O)NCc2ccc3c(c2)OCO3)s1 | 11.5 | 5.4 | 7.5 | 0.9 | 0.6 | 1
Cc1cc(N2CCCC2)ccc1/C=N/n1cnnc1 | 86.1* | 13.4 | 4.0 | 0.1 | 99.0* | 0
O=C(COc1ccc(Br)cc1)Nc1ccc(-c2nnc(-c3ccco3)o2)cc1 | 33.4 | 3.5 | -0.4 | 0.7 | 63.9* | 0.4
O=C(COc1ccccc1Br)N1CCN(c2ccccc2)CC1 | -4.3 | 14.4 | -4.9 | 1 | 94.6* | 0.1
O=c1oc2ccccc2n1CSC1=NCCS1 | 44.9 | 0.5 | 25.3 | 0.6 | 88.2* | 0.1
CCC(C)(C(=O)NC1CCCCC1)N(C(=O)C1CCC(=O)N1)c1ccc(C)cc1 (stereo unspecified) | -20.5 | 2.7 | 21.3 | 1.2 | -14.7 | 1.1
CCOc1ccccc1NC(=O)c1cc(Cl)ccc1NC(=O)c1ccco1 | 0.6 | 2.4 | -6.3 | 1 | -3.1 | 1
COc1ccc(C2c3c(ncn(CCN4CCOCC4)c3=N)Oc3ccc4ccccc4c32)cc1 (stereo unspecified) | 55.5* | 15.6 | -4.0 | 0.4 | 50.0* | 0.5
COC(=O)CNc1c(-c2ccccc2)nc2ccc(Br)cn12 | 76.8* | 20.2 | 2.4 | 0.2 | 69.4* | 0.3
CCOC(=O)Cn1c(CN2CCN(c3cccc(Cl)c3)CC2)nc2c1c(=O)[nH]c(=O)n2C | . | 8.7 | 5.1 | . | . | .
CC1=CC(C)(C)N(S(=O)(=O)c2ccc(F)cc2)c2ccc(C)cc21 | 30.9 | 28.9 | -8.3 | 0.7 | 27.7 | 0.7
CCOC(=O)c1nnn(-c2nonc2-n2cccc2)c1CN1CCC(C)CC1 | 10.2 | 13.8 | 0.6 | 0.9 | -8.1 | 1.1
CCN(CC)S(=O)(=O)c1ccc(NC(=O)CC(NC(C)=O)c2ccccc2)cc1 (stereo unspecified) | 86.1* | 40.1* | -6.6 | 0.1 | 49.8 | 0.5
CC1=C(C(=O)OCc2ccccc2)C(c2ccco2)C2=C(CC(C)(C)CC2=O)N1 (stereo unspecified) | 67.4* | 9.9 | -3.6 | 0.3 | 62.7* | 0.4
COC(=O)CSc1nc2c(c(=O)n(C)c(=O)n2C)n1CCCc1ccccc1 | 85.1* | 16.5 | 1.6 | 0.1 | 67.3* | 0.3
Cc1ccc(-n2nnc3c(=O)n(CC(=O)NCC4CCCO4)cnc32)cc1 (stereo unspecified) | -25.5 | 3.4 | -2.2 | 1.3 | -10.3 | 1.1

Screens (PubChem)
